Experiments:
Assay in all cases: log2 ratio of Biotin-Ahx-Ub-VS probe labelling (fragment/DMSO); higher = less target engagement (more negative = stronger competition), active = hit call of the paper (q ≤ 0.05, log2 ratio ≤ -1)
Details in all cases: compound concentration: 200 uM; treatment time: 3 h
USP34 = USP34 (UniProt Q70CQ2)
In short: (§1)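 The table lists average log2 ratios of fragment over vehicle, from an unpaired t-test on global-median-normalised Spectronaut label-free quantities. Proteins with ≥2 unique peptides were used. Samples were HEK293T lysate (495 µg) treated in triplicate with fragment at 200 µM or vehicle for 3 h, then with Biotin-Ahx-Ub-VS (0.5 µM final) for 1 h, with labelled DUBs NeutrAvidin-enriched and run by diaPASEF LC-MS/MS.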

USP36 = biological target: T1, USP36 (UniProt Q9P275)
T1 sequence (whole entry): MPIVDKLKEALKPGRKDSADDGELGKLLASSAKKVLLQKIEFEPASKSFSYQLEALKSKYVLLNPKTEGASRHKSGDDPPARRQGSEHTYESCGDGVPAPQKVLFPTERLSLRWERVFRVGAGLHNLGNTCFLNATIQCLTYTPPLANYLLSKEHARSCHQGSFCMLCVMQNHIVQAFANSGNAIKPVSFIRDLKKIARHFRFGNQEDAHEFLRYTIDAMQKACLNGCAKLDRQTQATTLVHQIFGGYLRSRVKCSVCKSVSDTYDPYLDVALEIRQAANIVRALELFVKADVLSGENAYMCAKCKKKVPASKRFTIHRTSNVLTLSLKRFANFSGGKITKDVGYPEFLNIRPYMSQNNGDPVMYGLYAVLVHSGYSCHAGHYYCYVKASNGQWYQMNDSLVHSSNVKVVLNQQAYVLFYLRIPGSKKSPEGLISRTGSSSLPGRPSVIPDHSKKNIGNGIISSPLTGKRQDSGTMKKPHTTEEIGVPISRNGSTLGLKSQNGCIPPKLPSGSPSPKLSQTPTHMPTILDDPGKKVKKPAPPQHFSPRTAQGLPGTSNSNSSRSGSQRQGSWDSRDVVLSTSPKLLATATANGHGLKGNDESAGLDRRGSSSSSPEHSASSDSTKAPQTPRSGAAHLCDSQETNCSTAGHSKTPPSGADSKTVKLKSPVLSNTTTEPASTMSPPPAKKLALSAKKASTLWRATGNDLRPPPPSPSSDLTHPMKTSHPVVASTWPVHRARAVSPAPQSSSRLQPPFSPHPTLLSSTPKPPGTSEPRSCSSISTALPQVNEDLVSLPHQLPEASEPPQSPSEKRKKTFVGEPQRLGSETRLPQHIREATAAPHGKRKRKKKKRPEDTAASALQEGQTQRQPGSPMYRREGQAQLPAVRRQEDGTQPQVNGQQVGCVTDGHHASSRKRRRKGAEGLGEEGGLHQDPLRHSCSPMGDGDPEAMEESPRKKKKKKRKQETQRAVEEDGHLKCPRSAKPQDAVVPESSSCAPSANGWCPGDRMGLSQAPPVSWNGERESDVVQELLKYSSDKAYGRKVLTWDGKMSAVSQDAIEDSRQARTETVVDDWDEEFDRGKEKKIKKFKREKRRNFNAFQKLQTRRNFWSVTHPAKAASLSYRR
In short: as §1

USP38 = biological target: T2, USP38 (UniProt Q8NB14)
T2 sequence (whole entry): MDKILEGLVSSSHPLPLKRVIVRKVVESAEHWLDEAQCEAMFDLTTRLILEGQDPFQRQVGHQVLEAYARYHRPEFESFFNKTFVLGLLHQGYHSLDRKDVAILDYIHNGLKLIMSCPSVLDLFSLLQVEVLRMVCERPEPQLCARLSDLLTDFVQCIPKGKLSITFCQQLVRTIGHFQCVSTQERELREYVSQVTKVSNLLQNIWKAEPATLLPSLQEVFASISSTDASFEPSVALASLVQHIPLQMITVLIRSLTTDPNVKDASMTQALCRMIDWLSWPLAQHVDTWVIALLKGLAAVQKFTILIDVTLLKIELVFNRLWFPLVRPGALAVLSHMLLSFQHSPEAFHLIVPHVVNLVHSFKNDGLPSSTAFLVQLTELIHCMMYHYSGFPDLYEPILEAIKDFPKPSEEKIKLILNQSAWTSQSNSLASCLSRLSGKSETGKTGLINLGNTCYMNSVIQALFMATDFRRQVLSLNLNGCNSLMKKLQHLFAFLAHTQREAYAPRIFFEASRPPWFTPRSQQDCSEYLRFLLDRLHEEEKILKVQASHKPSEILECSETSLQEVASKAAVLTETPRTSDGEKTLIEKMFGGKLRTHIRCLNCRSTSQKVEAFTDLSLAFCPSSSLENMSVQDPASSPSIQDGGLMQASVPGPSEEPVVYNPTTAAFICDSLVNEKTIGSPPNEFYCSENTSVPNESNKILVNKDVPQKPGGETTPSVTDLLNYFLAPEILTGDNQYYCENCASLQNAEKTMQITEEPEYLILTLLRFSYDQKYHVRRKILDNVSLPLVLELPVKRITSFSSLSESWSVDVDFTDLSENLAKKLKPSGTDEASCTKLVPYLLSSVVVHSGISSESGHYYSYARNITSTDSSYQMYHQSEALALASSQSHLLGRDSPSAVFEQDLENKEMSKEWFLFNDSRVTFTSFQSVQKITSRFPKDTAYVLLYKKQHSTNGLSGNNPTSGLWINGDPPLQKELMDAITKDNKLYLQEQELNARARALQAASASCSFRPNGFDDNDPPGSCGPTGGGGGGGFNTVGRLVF
In short: as §1

USP39 = biological target: T3, USP39 (UniProt Q53GS9)
T3 sequence (whole entry): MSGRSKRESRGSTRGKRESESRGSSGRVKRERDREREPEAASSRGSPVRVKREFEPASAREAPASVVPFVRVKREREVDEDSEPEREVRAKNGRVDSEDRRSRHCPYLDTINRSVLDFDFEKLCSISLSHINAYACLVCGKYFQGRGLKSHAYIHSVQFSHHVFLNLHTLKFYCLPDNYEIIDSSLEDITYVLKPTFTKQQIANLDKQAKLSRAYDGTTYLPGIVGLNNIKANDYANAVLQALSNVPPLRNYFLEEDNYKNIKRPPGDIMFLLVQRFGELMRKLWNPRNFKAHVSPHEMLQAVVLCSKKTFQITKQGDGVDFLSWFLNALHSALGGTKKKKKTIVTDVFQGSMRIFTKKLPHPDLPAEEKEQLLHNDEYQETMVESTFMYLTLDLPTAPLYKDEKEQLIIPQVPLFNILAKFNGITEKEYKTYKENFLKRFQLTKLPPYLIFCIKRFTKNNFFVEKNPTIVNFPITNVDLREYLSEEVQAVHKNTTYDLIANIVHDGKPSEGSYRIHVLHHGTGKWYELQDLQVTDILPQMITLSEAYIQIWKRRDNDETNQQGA
In short: as §1

USP4 = biological target: T4, USP4 (UniProt Q13107)
T4 sequence (whole entry): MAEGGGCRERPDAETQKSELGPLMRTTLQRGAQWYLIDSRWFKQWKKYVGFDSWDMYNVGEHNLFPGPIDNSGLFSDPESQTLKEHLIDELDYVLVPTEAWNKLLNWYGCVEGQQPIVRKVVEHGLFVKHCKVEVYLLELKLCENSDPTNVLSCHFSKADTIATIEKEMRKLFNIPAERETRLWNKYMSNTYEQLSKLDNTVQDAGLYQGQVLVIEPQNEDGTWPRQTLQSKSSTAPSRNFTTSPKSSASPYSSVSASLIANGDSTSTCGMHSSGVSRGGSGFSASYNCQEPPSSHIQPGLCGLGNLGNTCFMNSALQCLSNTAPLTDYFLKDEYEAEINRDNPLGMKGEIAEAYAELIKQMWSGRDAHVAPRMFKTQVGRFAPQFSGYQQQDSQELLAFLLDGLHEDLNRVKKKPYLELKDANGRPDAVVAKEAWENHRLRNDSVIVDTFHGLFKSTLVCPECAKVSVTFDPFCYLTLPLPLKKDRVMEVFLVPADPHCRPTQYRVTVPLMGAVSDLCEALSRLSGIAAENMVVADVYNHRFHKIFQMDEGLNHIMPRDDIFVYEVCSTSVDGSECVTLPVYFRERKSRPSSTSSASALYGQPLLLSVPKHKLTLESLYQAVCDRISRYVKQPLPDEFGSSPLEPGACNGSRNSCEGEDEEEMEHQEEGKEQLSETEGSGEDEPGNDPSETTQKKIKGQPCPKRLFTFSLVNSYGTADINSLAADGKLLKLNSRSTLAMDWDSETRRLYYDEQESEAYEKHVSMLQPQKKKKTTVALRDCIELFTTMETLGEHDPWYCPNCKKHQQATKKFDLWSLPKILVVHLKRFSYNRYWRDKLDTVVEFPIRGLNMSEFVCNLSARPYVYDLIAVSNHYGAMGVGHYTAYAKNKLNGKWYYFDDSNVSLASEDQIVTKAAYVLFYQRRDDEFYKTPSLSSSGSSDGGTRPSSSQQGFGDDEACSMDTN
In short: as §1

Measured: log2 ratio of Biotin-Ahx-Ub-VS probe labelling

USP34, sequence (Q70CQ2 whole entry, the tested form may be a part): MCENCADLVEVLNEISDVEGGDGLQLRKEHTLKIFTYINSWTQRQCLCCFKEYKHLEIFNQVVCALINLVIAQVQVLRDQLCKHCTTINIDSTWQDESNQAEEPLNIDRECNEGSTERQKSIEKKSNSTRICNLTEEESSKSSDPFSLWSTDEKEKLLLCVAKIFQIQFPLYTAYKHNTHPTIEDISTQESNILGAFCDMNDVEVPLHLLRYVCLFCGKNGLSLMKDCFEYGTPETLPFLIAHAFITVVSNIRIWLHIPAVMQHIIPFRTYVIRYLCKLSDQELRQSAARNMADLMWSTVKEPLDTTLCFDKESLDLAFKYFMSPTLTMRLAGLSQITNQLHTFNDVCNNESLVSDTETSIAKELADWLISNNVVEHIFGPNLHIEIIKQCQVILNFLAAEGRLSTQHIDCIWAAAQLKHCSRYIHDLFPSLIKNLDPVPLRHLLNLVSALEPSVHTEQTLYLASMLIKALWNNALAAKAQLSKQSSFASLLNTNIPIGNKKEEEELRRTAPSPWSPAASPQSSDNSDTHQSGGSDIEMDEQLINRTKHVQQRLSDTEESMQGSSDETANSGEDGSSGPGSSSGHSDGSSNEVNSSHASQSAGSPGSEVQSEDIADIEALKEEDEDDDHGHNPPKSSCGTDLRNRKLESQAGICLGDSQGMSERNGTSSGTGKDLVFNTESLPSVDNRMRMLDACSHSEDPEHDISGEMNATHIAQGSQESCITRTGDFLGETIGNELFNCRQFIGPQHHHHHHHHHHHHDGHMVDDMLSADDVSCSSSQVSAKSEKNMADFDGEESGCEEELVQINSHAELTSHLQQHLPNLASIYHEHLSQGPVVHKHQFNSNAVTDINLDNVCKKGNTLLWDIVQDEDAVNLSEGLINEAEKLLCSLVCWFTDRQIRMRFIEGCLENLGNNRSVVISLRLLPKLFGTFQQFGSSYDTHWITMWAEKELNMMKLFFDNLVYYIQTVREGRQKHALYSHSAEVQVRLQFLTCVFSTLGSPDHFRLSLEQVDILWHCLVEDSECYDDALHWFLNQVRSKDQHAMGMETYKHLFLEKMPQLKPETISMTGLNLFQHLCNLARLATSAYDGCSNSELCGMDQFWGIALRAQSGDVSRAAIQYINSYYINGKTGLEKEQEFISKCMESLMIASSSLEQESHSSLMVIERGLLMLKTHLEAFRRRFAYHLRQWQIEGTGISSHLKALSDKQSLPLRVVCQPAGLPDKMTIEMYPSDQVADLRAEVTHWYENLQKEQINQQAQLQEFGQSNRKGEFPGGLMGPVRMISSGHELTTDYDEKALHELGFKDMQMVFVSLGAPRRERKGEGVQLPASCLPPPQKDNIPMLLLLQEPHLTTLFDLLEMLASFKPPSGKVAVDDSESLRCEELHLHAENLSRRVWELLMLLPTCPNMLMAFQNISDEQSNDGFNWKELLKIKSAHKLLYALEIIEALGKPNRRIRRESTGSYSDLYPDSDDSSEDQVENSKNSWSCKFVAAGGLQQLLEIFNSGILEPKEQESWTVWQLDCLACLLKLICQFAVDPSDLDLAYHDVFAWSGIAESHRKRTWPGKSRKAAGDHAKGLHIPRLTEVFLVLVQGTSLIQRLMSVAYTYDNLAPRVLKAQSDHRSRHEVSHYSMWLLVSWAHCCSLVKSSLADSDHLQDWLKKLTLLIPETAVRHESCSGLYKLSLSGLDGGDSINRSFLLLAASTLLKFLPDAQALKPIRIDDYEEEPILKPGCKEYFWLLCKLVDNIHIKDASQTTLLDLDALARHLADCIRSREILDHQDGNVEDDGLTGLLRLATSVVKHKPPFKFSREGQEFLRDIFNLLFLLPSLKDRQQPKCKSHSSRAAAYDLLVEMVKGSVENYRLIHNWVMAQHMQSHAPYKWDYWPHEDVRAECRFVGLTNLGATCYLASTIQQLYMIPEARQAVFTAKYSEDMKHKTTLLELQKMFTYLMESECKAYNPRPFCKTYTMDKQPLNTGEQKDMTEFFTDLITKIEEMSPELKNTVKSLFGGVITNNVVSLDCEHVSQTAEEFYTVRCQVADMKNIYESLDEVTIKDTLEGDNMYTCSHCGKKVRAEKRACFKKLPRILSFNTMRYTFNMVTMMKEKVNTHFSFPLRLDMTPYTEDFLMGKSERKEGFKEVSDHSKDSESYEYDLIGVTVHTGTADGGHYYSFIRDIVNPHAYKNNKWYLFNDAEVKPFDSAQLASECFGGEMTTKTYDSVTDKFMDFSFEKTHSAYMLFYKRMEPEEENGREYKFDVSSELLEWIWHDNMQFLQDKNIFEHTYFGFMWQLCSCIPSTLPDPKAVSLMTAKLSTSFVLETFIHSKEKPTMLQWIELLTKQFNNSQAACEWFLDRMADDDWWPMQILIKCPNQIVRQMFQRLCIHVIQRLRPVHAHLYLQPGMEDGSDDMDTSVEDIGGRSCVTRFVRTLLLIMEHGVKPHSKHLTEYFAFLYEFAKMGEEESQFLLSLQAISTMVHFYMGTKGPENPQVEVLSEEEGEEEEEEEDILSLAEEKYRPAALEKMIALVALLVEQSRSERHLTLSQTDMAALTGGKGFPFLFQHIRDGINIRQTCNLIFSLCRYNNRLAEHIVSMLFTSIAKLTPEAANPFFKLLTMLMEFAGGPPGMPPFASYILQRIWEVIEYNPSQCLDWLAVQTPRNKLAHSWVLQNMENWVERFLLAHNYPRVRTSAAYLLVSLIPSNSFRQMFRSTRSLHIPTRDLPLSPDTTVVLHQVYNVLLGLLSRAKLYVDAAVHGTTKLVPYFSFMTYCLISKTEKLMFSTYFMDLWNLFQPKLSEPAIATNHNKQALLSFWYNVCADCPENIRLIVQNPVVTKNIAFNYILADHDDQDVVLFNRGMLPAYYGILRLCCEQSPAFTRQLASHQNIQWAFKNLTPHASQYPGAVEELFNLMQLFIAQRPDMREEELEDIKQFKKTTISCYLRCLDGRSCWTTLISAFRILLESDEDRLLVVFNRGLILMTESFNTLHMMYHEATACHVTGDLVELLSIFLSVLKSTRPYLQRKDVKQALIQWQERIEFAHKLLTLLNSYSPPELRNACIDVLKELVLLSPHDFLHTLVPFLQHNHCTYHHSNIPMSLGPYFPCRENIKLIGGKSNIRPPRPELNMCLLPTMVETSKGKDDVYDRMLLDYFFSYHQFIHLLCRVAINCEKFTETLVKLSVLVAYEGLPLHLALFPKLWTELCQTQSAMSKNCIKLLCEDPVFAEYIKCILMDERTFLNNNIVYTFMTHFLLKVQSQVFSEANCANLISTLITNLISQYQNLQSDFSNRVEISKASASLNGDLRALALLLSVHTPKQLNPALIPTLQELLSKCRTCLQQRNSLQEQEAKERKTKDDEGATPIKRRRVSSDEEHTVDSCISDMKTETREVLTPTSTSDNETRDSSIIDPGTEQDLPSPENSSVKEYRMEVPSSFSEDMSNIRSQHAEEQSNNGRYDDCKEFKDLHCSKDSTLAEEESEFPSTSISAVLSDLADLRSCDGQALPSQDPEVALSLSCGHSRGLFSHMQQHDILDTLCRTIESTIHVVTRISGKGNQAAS

CC(NC(=O)CCl)c1cnn(C2CC2)c1 (stereo not given)
inactive: USP34 -0.133 | USP36 -0.123 | USP38 -0.144 | USP39 -0.0478 | USP4 -0.409
